Assay outcomes as filed in PubChem.
Shown are actives, neighbours in structure and some others; about 1.1% of the full set was active somewhere.
Pemphigus Ab inh: inhibitors of pemphigus antibody binding to human desmoglein-3; binding (percent of control), % at 10 µM; P32926; actives 0.48% (n = 310,000); DSG3-coupled beads, scFv-anti-DSG3-GFP binding, flow cytometry; hits give low values;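 active means binding more than 3 SD below its plate's average and above zero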;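 further: hits lower antibody fragment binding to DSG3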
Target sequence (P32926 whole entry, looked up, the tested form may be a part): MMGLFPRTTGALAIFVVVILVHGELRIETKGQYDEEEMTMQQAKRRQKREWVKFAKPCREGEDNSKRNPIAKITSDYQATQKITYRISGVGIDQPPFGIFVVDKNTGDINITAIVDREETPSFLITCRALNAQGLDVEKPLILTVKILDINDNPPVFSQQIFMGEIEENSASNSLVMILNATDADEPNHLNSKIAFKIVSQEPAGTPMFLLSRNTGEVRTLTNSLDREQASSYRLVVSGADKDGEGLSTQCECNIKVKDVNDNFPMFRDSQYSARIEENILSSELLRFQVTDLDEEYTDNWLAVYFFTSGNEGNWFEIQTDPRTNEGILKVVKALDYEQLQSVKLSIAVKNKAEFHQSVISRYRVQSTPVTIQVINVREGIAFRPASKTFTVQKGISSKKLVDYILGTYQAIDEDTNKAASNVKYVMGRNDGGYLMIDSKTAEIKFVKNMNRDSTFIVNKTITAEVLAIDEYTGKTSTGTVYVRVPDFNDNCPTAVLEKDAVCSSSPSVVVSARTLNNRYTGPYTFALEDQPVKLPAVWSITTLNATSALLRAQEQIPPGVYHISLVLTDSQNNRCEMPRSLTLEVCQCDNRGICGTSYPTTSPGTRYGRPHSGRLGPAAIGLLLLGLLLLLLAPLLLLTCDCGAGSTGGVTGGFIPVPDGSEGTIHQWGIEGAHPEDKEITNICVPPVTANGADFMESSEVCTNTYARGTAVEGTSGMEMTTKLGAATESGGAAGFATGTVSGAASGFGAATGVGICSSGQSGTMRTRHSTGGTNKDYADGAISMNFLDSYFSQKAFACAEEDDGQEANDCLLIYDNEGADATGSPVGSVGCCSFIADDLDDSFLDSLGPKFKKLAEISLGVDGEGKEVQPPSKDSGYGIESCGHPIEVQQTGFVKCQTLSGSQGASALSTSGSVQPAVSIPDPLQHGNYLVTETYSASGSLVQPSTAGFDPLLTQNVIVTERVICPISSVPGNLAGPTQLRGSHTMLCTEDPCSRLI
NTR1 ag: activates human neurotensin receptor 1. P30989. NTR1-U2OS beta-arrestin-GFP spot imaging, agonist mode. activation, % at 20 µM. actives 0.17% (n = 330,000). AID 493036;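 active means activation at or above 40% of the spot to cytoplasm intensity ratio, with at least 20 cells analyzed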;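 further: 0% = DMSO without peptide and 100% = 100 nM NTR1 peptide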
AI-2 QS modul: modulators of Vibrio harveyi AI-2 quorum sensing system; Vibrio harveyi JMH597 AI-2 luminescence/OD600 ratio, 9 h; hits give low values; strain lacks LuxN and CqsS sensors; 0 = neutral-control median; activity change, % at 7.5 µM; actives 0.4% (n = 300,000); AID 2094; in the data active means activity change below about -75%, passing the limit was not always enough;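 further: luminescence divided by OD600 gain over 9 h not by final OD600 alone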
VLA-4 inh: inhibition in a human VLA-4 binding assay. P13612. VLA-4 expressing cells, ligand binding flow cytometry. inhibition, % (about 7 µM as worked out from the volumes in the protocol). actives 0.2% (n = 330,000). AID 2557; in the data active means inhibition above about 50%
* marks the source's active call; other numbers are inactive results; . = no result given.

SMILES	Pemphigus Ab inh	NTR1 ag	AI-2 QS modul	VLA-4 inh
CC(C)(C)OC(=O)NCCc1nnc(SCc2ccccc2Cl)o1	103	-2	13	2
COc1ccccc1CNC(=O)CNC(=O)[C@@H]1Cc2ccccc2CN1	103	0	-4	3
COc1ccc(-c2nn(-c3ccccc3)cc2/C=C2/SC(=S)N(Cc3ccco3)C2=O)c(C)c1	87*	7	14	18
CC(/C=C/c1ccc(O)cc1)=NNc1ccccc1	95	.	.	.
Cc1cc(=O)n(Nc2ccccc2)c(O)c1C#N	64*	.	.	.
S=c1[nH]c2cc(Cl)ccc2s1	120	0	-78*	5
COc1ccc(CC(=O)Nc2ccc(-c3csc(C)n3)cc2)cc1	104	0	10	9
O=C(NCCS(=O)(=O)N1CCN(c2cccc(Cl)c2)CC1)C1CCCC1	109	1	18	12
O=C(CCSc1ccccc1)Nc1ccc(S(=O)(=O)Nc2ncccn2)cc1	103	0	-79*	-6
COCCCn1c(=O)c2ccccc2n(Cc2ccccc2)c1=O	100*	-1	-7	10
COc1ccccc1N(CC(=O)NCCSc1ccc(Cl)cc1)S(C)(=O)=O	108	1	15	-3
CC(C)C[C@H](NC(=O)c1nc[nH]c1C(=O)N[C@@H](CC(C)C)C(=O)OC(C)(C)C)C(=O)OC(C)(C)C	103	27	12	-11
CC1=CCC2C(=O)N(c3ccc(C)c(Br)c3)C(=O)C2C1 (stereo unspecified)	48*	6	-13	-7
CN1CCN(CC(=O)NN(Cc2ccccc2)c2ccccc2)CC1	77*	0	14	2
CCCCN(C)CCCNC(=O)CN1N=C(c2ccc(Cl)cc2)CCC1=O	75*	0	32	39
CC(C)(C)OC(=O)NCCc1nnc(S(=O)(=O)Cc2ccc(Cl)cc2Cl)o1	113	4	-89*	39
COc1ccc(C(C)NCCC(c2ccc(OC(C)C)cc2)c2ccccc2OC)cc1 (stereo unspecified)	105	68*	17	-51
O=C(CC1SC(=O)N(c2ccccc2)C1=O)Nc1ccc(Br)cc1 (stereo unspecified)	106	1	8	0
Cc1ccc(S(=O)(=O)N2CCCC2C(=O)NCc2ccccc2Cl)cc1 (stereo unspecified)	106	-1	13	1
CCOC(=O)c1csc(-c2csc(CCNC(=O)c3ccccc3)n2)n1	104	.	.	.
O=C(Nc1cccc(NC(=O)c2ccccc2Cl)c1)c1ccc([N+](=O)[O-])o1	93	2	-191*	-2
Cc1noc(C)c1CSCC(=O)Nc1cc(S(=O)(=O)N2CCOCC2)ccc1OCC(F)(F)F	76*	1	15	8
CCCCCc1ccc(C2=NNC(=O)CC2)cc1	103	2	-89*	0
C=CCOc1cccc(C(=O)/C=C2/C(=O)Nc3ccccc32)c1	94	66*	9	4
Cc1cccc(NC(=O)CSc2nnc3ccc(-c4cccnc4)nn23)c1	96	.	.	.
SMILES	Pemphigus Ab inh	NTR1 ag	AI-2 QS modul	VLA-4 inh
COc1ccccc1CNC(=O)C(CCSC)NC(=O)c1cccc(S(=O)(=O)N2CCOCC2)c1 (stereo unspecified)	96	3	.	0
Cc1ccc(SCCN2CCC(O)CCC2=O)cc1 (stereo unspecified)	101	2	18	-7
Cc1cnc(C(=O)N2CCN(S(=O)(=O)c3cc(C(F)(F)F)cc(C(F)(F)F)c3)CC2)cn1	-17*	.	.	.
CCN(CC(=O)Nc1ccc(OC)cc1)C(=O)CSCC(=O)Nc1cc(C)on1	105	1	.	-3
CC(=O)Nc1ccc(NC(=O)CSc2nnc(-c3ccc4c(c3)OCO4)o2)cc1	-15*	-1	.	8
Nc1nc(Cl)nc2c1ncn2[C@H]1C[C@H](O)[C@@H](CO)O1	.	0	-158*	30
O=[N+]([O-])c1ccc2cn[nH]c2c1	43*	0	17	29
CCOC(=O)c1sc(=S)n(CC)c1N	94	0	6	-1
CC(=O)N1c2ccc(S(=O)(=O)N3CCCC(C(=O)N4CCC(C)CC4)C3)cc2CC1C (stereo unspecified)	-9.0*	2	31	9
O=C(NCC(O)c1ccc2ccccc2c1)c1c(F)cccc1F (stereo unspecified)	101	0	-75*	8
CCC(CC)C1=NN2C(=N)/C(=C\c3cc(C)n(-c4cccc(C)c4)c3C)C(=O)N=C2S1	72*	7	14	-1
CCc1c(-c2ccccc2)nc2nc(C)c(C)nn12	33*	0	22	-19
Cc1nn(CC(=O)NCC(C)c2ccccc2)c(=O)c2cccn12 (stereo unspecified)	.	-1	13	11
O=C1c2ccccc2C(=O)N1CCCCNc1ccccc1	101	.	.	.
COc1cc(SC)ccc1C(=O)Nc1ccc(Br)cn1	97	2	-1	10
CCCC(C(=O)Nc1cccc(S(=O)(=O)N2CCCC2)c1)c1ccccc1 (stereo unspecified)	8.0*	4	7	10
CS(=O)(=O)c1ccc(C(=O)OCc2nnc(-c3ccc(Cl)cc3)o2)cc1[N+](=O)[O-]	126	41*	3	12
Cc1cc2oc(=O)cc(-c3ccccc3)c2c(C)c1-c1ccc(F)c(Cl)c1	74*	6	.	.
Cc1nc2nc(-c3ccccc3)cn2nc1C	98	0	16	-22
O=C(c1ccc2c(c1)CCC2)N1CCN(Cc2ccccc2)CC1	110	.	.	.
O=C(CSc1nnc(NC(=O)c2ccccc2Cl)s1)Nc1ccc2c(c1)oc1ccccc12	.	51*	44	-1
CCn1ccnc1CN(C)C(=O)C1CCC(=O)N(Cc2cccc(F)c2)C1 (stereo unspecified)	99	0	25	14
N#Cc1ccc(-c2ccc(F)cc2)nc1Oc1ccc(F)cc1	82*	-2	16	-7
O=C(CCC(=O)c1ccccc1)Nc1ccccc1	80*	1	-64	1
O=C(CCNC(=O)c1ccccc1)N/N=C/c1ccc([N+](=O)[O-])cc1	90	1	17	3
SMILES	Pemphigus Ab inh	NTR1 ag	AI-2 QS modul	VLA-4 inh
Cc1ccc2[nH]cc(CCNC(=O)c3ccc4c(c3)OCO4)c2c1	99	1	-80*	4
O=C(NCc1ccccc1)c1ccccc1	101	.	.	.
NNC(=O)CP(=O)(c1ccccc1)c1ccccc1	.	5	37	17
CCOC(=O)C1=C(COC(=O)c2ccc(Br)c(S(=O)(=O)N3CCOCC3)c2)NC(=O)NC1C (stereo unspecified)	98	.	.	.
O=C(CNC(=O)c1cccc(F)c1)N/N=C/c1ccc([N+](=O)[O-])s1	104	-1	-148*	0
Cc1[nH]c2c(ccc3cccnc32)c1C	98	3	9	18
c1coc(C2=Nc3cccc4cccc(c34)N2)c1	78*	0	16	18
COc1ccc(CNC(=O)CCC(=O)n2ncc3cc(C)ccc32)cc1	76*	0	36	7
